# CHX counter – counter-screen hit for Shiga toxin inhibitors, cycloheximide; cell reporter, cycloheximide protein synthesis inhibition counterscreen; max response, %; actives 12% (n = 300,000); AID 2314; in the data active = max response mostly above about 13%, no sharp cut-off; inactive = mostly below about 14%; also: read at 38.3 µM for the half of the compounds with a filed dose; 0% is about no effect
# Shiga toxin inh – blocks Shiga toxin action in Vero cells. Vero cells, Shiga toxin protein synthesis inhibition reporter. inhibition, % at 38.7 µM. actives 9.2% (n = 290,000); in the data active = inhibition mostly above about 28%, no sharp cut-off; inactive = mostly below about 43%; also: 0% is about no effect
# Lassa entry inh – inhibitors of Lassa virus binding or cell entry. Lassa virus pseudotype entry inhibition, cell reporter. Potency, µM (titrated, usually from 37.9 µM), for inactives: at the top dose activity change, negative = inhibition, hits mostly inhibitors. actives 1.2% (n = 300,000). AID 540256; calls by dose curve; tested in HEK293 cells; also: potency is read from the fitted curve at half-maximal effect; % is scaled to controls: 0 for no effect and ±100 for the full control effect; nearly all actives have a fitted effect of over 50% in size
# Marburg entry inh – inhibitors of Marburg virus binding or cell entry; actives 1.8% (n = 300,000); Marburg virus pseudotyped entry inhibition, cell reporter; AID 540276; Potency, µM (top dose mostly 37.8 µM), for inactives: at the highest dose activity change, negative = inhibition, most hits filed as inhibitors; calls by dose curve; tested in HEK293 cells; also: potency is read from the fitted curve at half-maximal effect; % is scaled to controls: 0 for no effect and ±100 for the full control effect
# AMA1-RON2 inh – AMA1-RON2 (P. falciparum) interaction inhibition; AlphaScreen AMA1-biotinylated RON2 peptide binding; Potency, µM (series often up to 58.2 µM), inactives show top-dose activity change, negative = inhibition, actives largely listed as inhibitors; actives 0.2% (n = 360,000); active = well fitted inhibition curve with a large enough effect; inconclusive = small, poorly fitted or top-dose-only effect; inactive = no such curve, though single readings can be large or run the other way;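 also: potency is read from the fitted curve at half-maximal effect; 0% = vehicle wells and -100% = peptide control; nearly all actives have a fitted effect of over 45% in size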
#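 AMA1 (3D7) with his tag at 25 nM final met compounds first, then biotinylated RON2 peptide at 25 nM; detection used donor plus acceptor beads, 10 µg/mL apiece, read by AlphaScreen after 30 min at room temperature.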
# Starred values were filed as active, the others as inactive; ? = inconclusive; nt = no result shown; + = active, no number; [ ] = remark or other dose. This is one part of a sample in which hits are shown more often than they occur.
SMILES,CHX counter,Shiga toxin inh,Lassa entry inh,Marburg entry inh,AMA1-RON2 inh
COc1cccc(/C=C2\CCC(C3CCCC3)C2=O)c1OC (stereo not given),38*,97*,17%[46.1 µM],?,62%
Cc1cccc(NC(=O)CSc2nc(-c3cccs3)cc(C(F)(F)F)c2C#N)c1C,nt,nt,5%[46.1 µM],nt,nt
Cc1cc(Cl)n2ncc(-c3ccccc3)c2n1,57*,62*,?,?,-17%
N/C(=N\OC(=O)c1cccc2ccccc12)c1ccc(Br)cc1,10,22,-2%,?,0%
Cc1cc(O)c(Oc2cc(C)cc(O)c2O)c(O)c1,11,2,nt,nt,4.5µM*
Cc1nnc(NC(=O)c2ccco2)s1,1,-11,2%,2%,-8%
COCCN=c1scc(C)n1/N=C/C1CC2C=CC1C2 (stereo not given),13*,55,nt,-10%[46.1 µM],22%
COc1ccc(C(=O)N/N=C/C(C)c2ccccc2)cc1OC (stereo not given),9,27,-4%,0%,28%
O=C(CNC(=S)NC(=O)c1ccc(F)cc1)c1ccccc1,6,10,9%,26%,41%
CCOc1cc(/C=N/NC(=O)CSc2cccc3cccnc23)ccc1O,-3,19,?,-26%[46.1 µM],5%
O=C(NC(=O)N1CCN(c2ccccc2)CC1)c1ccc(Cl)cc1,42*,+,13%,29%,-6%
CCC(Cc1ccccc1)NC(=O)c1csc2c1CCCCC2 (stereo not given),nt,nt,nt,-11%[46.1 µM],nt
Cc1cc(C(=O)OCC(=O)Nc2cc(S(=O)(=O)N(C)C)ccc2Cl)c2ccccc2n1,22,86*,-24%,13%,-19%
Cc1nc2c(C(=O)N3CCN(C)CC3)cnn2c(C)c1Cc1ccc(Cl)cc1,1,-15,6%,-1%,0%
O=c1nc(-c2ccccc2)c2cc(Br)ccc2[nH]1,-2,-23,-7%[46.1 µM],-9%[46.1 µM],5%
Cc1cc(Oc2ccc(=O)[nH]n2)nc(Cl)n1,35*,47*,nt,nt,0%
S=C(Nc1ccc2nsnc2c1)N1CCCCCC1,-6,35,19%[46.1 µM],-1%[46.1 µM],2%
O=C(NCCSc1ncc(-c2ccc(F)cc2)[nH]1)c1ccc2c(c1)OCO2,nt,nt,-1%,?,-22%
CC(=O)N1CCN(S(=O)(=O)c2cccc(C(=O)Nc3nc4c(s3)CCCC4)c2)CC1,15,-7,-24%,?,-11%
CC(C)(C)[C@H]1C=C(C(N)=O)O[C@@H](OCc2ccc(CO)cc2)C1,13*,40,nt,nt,4%
CC(=O)Nc1c2sscc-2n(C)c1=O,47*,36*,nt,nt,nt
COC(=O)c1ccc(CSc2nc3ccccc3o2)cc1,30*,55*,?,?,-6%
COC(=O)C(N)Cc1ccc(O)cc1 (stereo not given),-7,-6,-19%,-7%,6%
CCOC(=O)c1cccc(NC(=O)c2cnc3ccccc3n2)c1,35*,57,-27%,-11%,-1%
COc1cccc(/C=N/NC(=O)CSc2nnc(C)n2-c2ccccc2)c1O,-1,14,?,?,40%
SMILES,CHX counter,Shiga toxin inh,Lassa entry inh,Marburg entry inh,AMA1-RON2 inh
O=C(Nc1ccc(Cl)c(Cl)c1)C1C2C=CC3(O2)C1C(=O)N(CCN1CCCCC1)C3C(=O)NC1CCCCC1 (stereo not given),-1,-11,-18%[46.1 µM],?,-8%
CCc1nc(SC)ncc1C(=O)N1CCN(c2cc(C)ccc2C)CC1,nt,nt,-21%[46.1 µM],nt,nt
CCON1C(=O)C2(CCCCC2)C(=O)C12C=CCCC2 (stereo not given),nt,nt,1%,16%,19%
COc1ccc2nc(N3CCCCC3)c(C#N)cc2c1,64*,124*,-18%,-15%,20%
Cc1ccc(NC(=O)C(C)OC(=O)CCC2CCCCC2)cc1 (stereo not given),nt,nt,0%,-6%[46.1 µM],3%
O=C1c2ccccc2CN1CCSC(=S)N1CCOCC1,74*,81*,?,-30%,7%
COc1ccc(-n2nc3cc(C)c(N)c(Br)c3n2)cc1,63*,128*,-22%,?,-5%
Cc1ccc(NC(=S)Nc2cccc3ccccc23)cc1,90*,78*,2%[46.1 µM],-7%[46.1 µM],60%
COc1ccc(N2CC(NC(=O)c3cc4ccccc4o3)CC2=O)cc1OC (stereo not given),nt,nt,24%[46.1 µM],nt,nt
CCCC(=O)Nc1ccc2oc(-c3cccnc3)nc2c1,25*,54*,2%,0%,3%
COc1cccc(-c2cc(C(=O)Nc3cccnc3)no2)c1,31*,80*,0%,?,-15%
O=C(Nc1ccc2c(c1)OCCO2)C1CCN(S(=O)(=O)c2cccs2)CC1,24*,23,-1%,13%,-1%
Cc1ccc(C(=O)NCC(=O)N2CCN(c3ccccc3)CC2)cc1,-2,-14,nt,nt,-5%
Cc1ccc(NC(=O)Cn2nnc(C(=O)NCc3cccs3)c2N)cc1F,-2,3,nt,nt,-12%
Cc1ccc2c(c1)COc1c3ccc(C(=O)N4CCOCC4)cc3nn1-2,55*,96*,nt,nt,-10%
Cc1ccc(S(=O)(=O)CCC(=O)NCCN2C(=O)S/C(=C\c3ccccc3)C2=O)cc1,16*,36,-3%,-23%,-4%
CC(C)(C)NC(=O)COC(=O)c1ccc(O)cc1,17*,19,9%,?,-10%
CCOc1ccc(CCNC(=O)c2cccc(NC3=NC4CS(=O)(=O)CC4S3)c2)cc1 (stereo not given),-3,-4,nt,nt,9%
COc1ccc(-c2nn(-c3ccccc3)cc2/C=N/NC(=S)NC(C)C)cc1OC,1,-10,-26%,?,-2%
COC(=O)C1=C(C)N(Cc2ccccc2)C(=O)NC1c1ccccc1 (stereo not given),nt,nt,-20%[14.3 µM],?,nt
N#C/C(=C(/O)c1ccco1)c1nc2ccccc2s1,38*,66*,14%,?,4%
Cc1ccc(C)c(S(=O)(=O)Nc2ccc(C(=O)NCCc3ccccn3)cc2)c1,-3,31,?,11%,13%
CC1(C)CC(NC(=O)c2ccccc2C(=O)NC2CC(C)(C)NC(C)(C)C2)CC(C)(C)N1,-4,-6,-5%,-17%,-1%
CCCCNC(=O)c1cc(-c2ccc(F)cc2)on1,35*,52*,?,?,2%
O=C(Nc1nncs1)c1cc(-c2ccco2)nc2ccccc12,nt,nt,6%,-1%,16%
CN(C(=O)COc1ccc(Br)cc1Cl)C1CCCCC1,24*,53*,15%,-5%[46.1 µM],2%
Cc1cc(-c2nnc(SCC(=O)Nc3ccccc3C(F)(F)F)o2)c(C)n1-c1ccccc1,40*,58,2%,?,11%
Cc1cccn2c(=O)c3cc(C#N)c(=O)n(CC4CCCO4)c3nc12 (stereo not given),-1,-16,nt,2%,nt
CCC(C)c1ccc(NC(=O)CN(C)CC(=O)Nc2cccc(OC)c2)cc1 (stereo not given),13,21,nt,nt,-4%

# Assay outcomes from PubChem BioAssay.
